From PubChem BioAssay
Anthrax LF inh2 – anthrax lethal factor protease inhibition; P15917; multiplex microsphere protease cleavage assay, LF; inhibition, % at 10 µM; 360,000 tested, 0.12% active; in the data active = inhibition above about 30%; inconclusive = no clear call, values can overlap the other calls
Target sequence (P15917 whole entry, looked up): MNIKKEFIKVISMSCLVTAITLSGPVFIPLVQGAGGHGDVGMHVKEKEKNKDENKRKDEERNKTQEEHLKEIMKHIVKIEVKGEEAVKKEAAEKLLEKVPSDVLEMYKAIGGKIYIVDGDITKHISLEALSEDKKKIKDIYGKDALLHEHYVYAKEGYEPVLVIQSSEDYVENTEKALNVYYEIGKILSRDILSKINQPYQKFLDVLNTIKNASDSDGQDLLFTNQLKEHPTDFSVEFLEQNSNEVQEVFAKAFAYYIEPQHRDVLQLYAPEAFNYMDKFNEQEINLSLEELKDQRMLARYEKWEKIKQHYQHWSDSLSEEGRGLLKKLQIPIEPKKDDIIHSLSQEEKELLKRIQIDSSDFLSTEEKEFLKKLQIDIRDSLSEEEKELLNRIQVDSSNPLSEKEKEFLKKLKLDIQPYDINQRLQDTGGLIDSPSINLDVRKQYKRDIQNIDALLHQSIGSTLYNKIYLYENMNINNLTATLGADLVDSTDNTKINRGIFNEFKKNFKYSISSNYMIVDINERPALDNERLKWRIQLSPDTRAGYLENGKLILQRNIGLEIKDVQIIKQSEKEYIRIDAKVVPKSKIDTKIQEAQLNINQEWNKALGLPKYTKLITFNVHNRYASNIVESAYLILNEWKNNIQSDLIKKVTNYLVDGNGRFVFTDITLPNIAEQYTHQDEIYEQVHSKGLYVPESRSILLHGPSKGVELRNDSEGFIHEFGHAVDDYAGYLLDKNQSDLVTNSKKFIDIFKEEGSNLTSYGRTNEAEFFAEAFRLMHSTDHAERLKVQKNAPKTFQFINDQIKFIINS
BoNT A protease – BoNT A light chain protease inhibition; multiplex microsphere protease substrate cleavage, flow cytometry; inhibition, % at 10 µM; 360,000 tested, 0.17% active; AID 588499; in the data active = inhibition above about 30%; inconclusive = no clear call, values can overlap the other calls
FBA Mtb inh – Mtb fructose-bisphosphate aldolase inhibition. P9WQA3. purified M. tuberculosis FBA, fluorescence read-out. inhibition, % at 1 µM. 360,000 tested, 2.3% active. AID 588726
Autofluor counter – compound fluorescence in toxin protease inhibitor counterscreen; 360,000 tested, 3.1% active; fluorescence intensity (test concentration not listed); AID 624483; compound autofluorescence counterscreen, microsphere flow cytometry; active compounds read high; in the data active = fluorescence intensity above about 16000; inconclusive = no clear call, values can overlap the other calls
GDH-TPI counter-1 – GDH-TPI coupled enzyme inhibition counter-screen; GDH-TPI coupled enzyme counterscreen, NADH absorbance; inhibition, % at 4.8 µM; 360,000 tested, 1.2% active; in the data active = inhibition above about 30%
BoNT F protease – BoNT F light chain protease inhibition. Multiplex microsphere protease cleavage assay, flow cytometry. inhibition, % at 10 µM. 360,000 tested, 0.22% active. AID 588497; in the data active = inhibition above about 35%, passing the limit was not always enough; inconclusive = no clear call, values can overlap the other calls
Mtb FBA confirm – Mtb FBA inhibition, confirmed; shares compounds with FBA Mtb inh; purified M. tuberculosis FBA, fluorescence read-out; inhibition, % at 1 µM; 5,600 tested, 78% active; AID 651616
GDH-TPI counter-2 – inhibits GDH-TPI coupling enzymes, flagging Mtb FBA hits. 5,600 tested, 81% active. GDH-TPI coupled enzyme counterscreen, fluorescence. shares compounds with FBA Mtb inh. inhibition, % at 1 µM. AID 652141; in the data active = inhibition above about 10%
Hits are given with their value; . = inactive; ? = inconclusive; / = no result given; + = active, no number. A selection: hits, their analogues and other compounds. The true share with any hit is near 6.7%. Cut-off read from the data, not from the text of the source, unless noted: active = inhibition above about 27%; inactive = the rest.

SMILES | Anthrax LF inh2 | BoNT A protease | FBA Mtb inh | Autofluor counter | GDH-TPI counter-1 | BoNT F protease | Mtb FBA confirm | GDH-TPI counter-2
CCCCOc1ccc(C(=O)OC(C)CN(C)C)cc1 (stereo unspecified) | . | . | . | . | . | . | / | /
O=c1c2cc(N3CCOCC3)ccc2[nH]c(=S)n1CCN1CCCC1 | . | . | . | . | . | . | / | /
O=c1c(-c2ccc(Cl)cc2)[n+]([O-])c2ccccc2n1OCc1ccccn1 | . | . | . | . | . | . | / | /
CCCCc1cc(=O)oc2cc(C)cc(OCC(=O)NCc3ccccn3)c12 | . | . | 64 | . | . | . | 47 | 39
CCOC(=O)c1sc2nc(C)nc(NCc3cccnc3)c2c1C | . | . | 44 | . | . | . | 108 | 88
O=C(/C=C/c1cc(Br)ccc1F)Nc1cccnc1 | . | . | . | . | . | . | / | /
Cn1ccsc1=NC(=O)c1ccccc1OC(F)F | . | . | . | . | . | . | / | /
Fc1ccc(C2C3=C(Nc4ncnn42)c2ccccc2OC3c2ccncc2)cc1 (stereo unspecified) | . | . | 37 | . | . | . | 102 | 64
Cc1cccc(C(=O)O)c1O | . | . | 38 | . | . | . | 87 | 52
CCCCc1oc2c(c(=O)c1C)C(=O)CC(c1ccccc1)C2 (stereo unspecified) | . | . | . | . | . | . | / | /
COc1ccc2c(CC(=O)O)cc(=O)oc2c1 | . | . | 66 | . | . | . | + | +
Cc1oc2c(CN3CCOCC3)c(O)ccc2c(=O)c1-c1ccccc1 | . | . | 97.8 | . | . | . | + | +
Cc1c(-n2cc(C(=O)O)c(=O)c3cc(F)c(N4CCCC4)c(F)c32)c(=O)n(-c2ccccc2)n1C | . | . | . | . | . | . | / | /
CCNc1oc(/C=C/c2ccc(OCC)cc2)nc1C#N | . | . | 29 | . | . | ? | 86 | 71
C#CCN1C=CC(=O)[C@@H](OC(=O)Nc2ccc(Br)cc2)[C@H]1c1ccccc1Br | . | . | . | . | . | . | / | /
CC(=O)Nc1c(-c2ccc3ccccc3c2)nc2ccccn12 | . | . | 59 | . | . | . | 41 | 30
O=C(NC1CC1)C1CCN(C2CCN(Cc3ccccc3C(F)(F)F)CC2)CC1 | . | . | . | . | . | . | / | /
O=C(Nc1cccnc1)c1ccc(N2CCCC2)c([N+](=O)[O-])c1 | . | . | . | . | . | . | / | /
CCCOc1cccc(CN2CCCCC2c2cccnc2)c1 (stereo unspecified) | . | . | . | . | . | . | / | /
Nc1cc(Cl)ccc1C(=O)OCC(=O)NC1CCCCCCC1 | . | . | 27 | . | . | . | 73 | 56
CCC(=O)Nc1c(-c2ccc3ccccc3c2)nc2ccccn12 | . | . | 50 | . | . | . | 62 | 75
COc1ccc(N/N=C(\C#N)C(N)=O)cc1 | . | . | . | . | . | . | / | /
CCCC(=O)Nc1ccc2c(c1)C(=O)NC2=O | . | . | 33 | . | . | . | 115 | 88
COC(=O)[C@]12CCCCC=C1N(Cc1cccc3ccccc13)C(=O)[C@H](CC(=O)N1CCCC1)C2 | . | . | / | . | / | . | / | /
Cc1ccc(-c2cc3ccccc3nc2N)cc1 | . | . | 46 | . | . | . | 88 | 80
SMILES | Anthrax LF inh2 | BoNT A protease | FBA Mtb inh | Autofluor counter | GDH-TPI counter-1 | BoNT F protease | Mtb FBA confirm | GDH-TPI counter-2
COc1ccc(S(=O)(=O)NCCc2cn3nc(C)c(C)nc3n2)cc1 | . | . | 59 | . | . | . | . | .
O=C(CNC(=O)c1ccc(OC(F)F)cc1)NCC1CCCO1 (stereo unspecified) | . | . | . | . | . | . | / | /
Cc1[nH]n(-c2ccccc2)c(=O)c1/C=N/n1c(C)nc2ccccc2c1=O | . | . | . | . | . | . | / | /
O=C(CN1C(=O)C2CC=CCC2C1=O)N1CCN(c2ccc([N+](=O)[O-])cc2)CC1 (stereo unspecified) | . | . | . | . | . | . | / | /
Cc1ccc2[nH]c(=O)c3cc(C(=O)NCCN4CCN(C)CC4)sc3c2c1 | . | . | 49 | . | . | . | 196 | 159
C#CCOCCOCCOCCNc1nc(N2CCN(C(=O)Cn3cc(CC(C)O)nn3)CC2)nc(N2CCN(C(=O)Cn3cc(CC(C)O)nn3)CC2)n1 (stereo unspecified) | . | . | . | . | . | . | / | /
N#Cc1cc(-c2ccccc2)nc(Oc2ccc(Cl)cc2)n1 | . | . | . | . | . | . | / | /
Cc1ccc2oc(-c3cccc(NC(=O)C4CCCO4)c3)nc2c1 (stereo unspecified) | . | . | 51 | . | . | . | 120 | 98
O=Cc1cn(-c2ccccc2)nc1-c1cc2cc(O)ccc2oc1=O | . | . | 32 | . | 34 | . | 82 | 57
CCCN(CCC(=O)Nc1cc(OC)cc(OC)c1)CC1CC1 | . | . | . | . | . | . | / | /
Cc1ccc(-n2nc(C)c3c(C)c(CCC(=O)O)c(C)nc32)cc1C | . | . | 40 | . | . | . | . | .
CCCNC(=O)c1cc2c3ccccc3n(C)c2s1 | . | . | . | . | . | . | / | /
O=C(O)c1cc(-c2c[nH]c3ccccc23)nc2ccc3ccccc3c12 | . | . | 45 | . | . | . | + | 136
COc1ccc(-c2cc(C(F)F)n3ncc(C(=O)NCCCN4CCCC4=O)c3n2)cc1 | . | . | 31 | . | . | . | + | 169
O=C(CCl)NN=C(c1ccccc1)c1ccccc1 | . | . | . | . | . | . | / | /
CN1CCN(C(=O)/C(=C/c2cn(C)c3ccccc23)NC(=O)c2ccccc2)CC1 | . | . | . | . | . | . | / | /
COc1ccc(NC(=O)COC(=O)c2ccc(OCc3ccc(Cl)cc3Cl)c(OC)c2)c(OC)c1 | . | . | . | . | . | . | / | /
OC[C@@H]1CCCN1Cc1cn(-c2ccccc2)nc1-c1ccc2c(c1)OCO2 | . | . | 29 | . | . | . | 54 | 35
COc1ccc(-c2cc3nc(-c4ccccc4)cc(N4CCCC(O)C4)n3n2)cc1 (stereo unspecified) | . | . | 79 | . | . | . | . | .
CCOc1cc(CNC(C)C(O)c2ccccc2)cc(Cl)c1OCC (stereo unspecified) | . | . | . | . | . | . | / | /
Cc1ccc(-c2cc(C(=O)OCC(=O)Nc3cc(C)on3)c3ccccc3n2)c(C)c1 | . | . | 103 | . | . | . | 58 | 50
CCOC(=O)C1CCCN(C(=O)c2cc3cc4ccc(OC)cc4nc3o2)C1 (stereo unspecified) | . | . | 92.1 | . | . | . | 55.1 | 32.1
c1ccc(-c2cn3c(n2)-c2ccccc2C3)cc1 | . | . | 47.7 | . | . | . | 131.7 | 105.9
COc1ccc(OC)c(/C=C/C(=O)Nc2cccc(S(=O)(=O)N3CCCC3)c2)c1 | . | . | 30 | . | . | . | 49 | 43
